Among all 1,600 compounds or so, about 410 (26%) were called active. The list is a sample of the results. Unmarked numbers belong to inactive results.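 Rule for the calls: active = mean inhibition over triplicates above the low-control well mean plus 3 SD, set per campaign (cut at about 13% in these data); inactive = the rest.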
Assay: nonselective cAMP signaling inhibitors, parental cells, counter-screen for MC4R biased antagonist project, cell-based, TR-FRET, U2OS, forskolin, triplicate (AID 602193);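 note: signal is single emission at 671 nm which falls as cellular cAMP rises; 0% = forskolin-stimulated wells and 100% = buffer without forskolin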
Conditions: LANCE TR-FRET, at 6.5 µM, active compounds read high

| SMILES | inhibition |
| --- | --- |
| Cc1ccc(NS(=O)(=O)c2ccc(C)c(NC(=O)COc3ccc4ccccc4c3)c2)c(C)c1 | 2.54% |
| Cc1ccc(C(C(=O)NCC2CCCO2)N(C(=O)c2snc(C(N)=O)c2N)c2ccc(C(C)C)cc2)o1 (centres undefined) | 0.79% |
| O=C(Nc1nccs1)c1cc(S(=O)(=O)N2CCOCC2)c(Cl)cc1Cl | 10.5% |
| Cc1nnc(N/N=C/C2CC=CCC2)[nH]c1=O (centres undefined) | -2.01% |
| COc1ccc2sc(-c3ccc(S(C)(=O)=O)cc3)c(-c3ccc(C(N)=O)cc3)c2c1 | 6.51% |
| CC(C)(C)OC(=O)N1CCC(NC(=O)c2[nH]cnc2C(=O)N[C@@H](Cc2ccccc2)C(=O)OCc2ccccc2)CC1 | 16.5% (active) |
| CC(NS(=O)(=O)c1ccc(Br)cc1)C(=O)NCC1CCCO1 (centres undefined) | 4.96% |
| O=C1/C(=C\c2ccc([N+](=O)[O-])cc2)CS(=O)(=O)C/C1=C/c1ccc([N+](=O)[O-])cc1 | 26.1% (active) |
| CCOC(=O)c1c(NC(=O)CCl)sc(C(=O)N(CC)CC)c1C | 17.7% (active) |
| CN(C)C(CNC(=O)CCCOc1ccccc1)c1ccco1 (centres undefined) | -0.67% |
| COc1ccc(Oc2c(Cl)cnn(-c3ccccc3)c2=O)cc1 | 38.1% (active) |
| CC(C)Oc1c(Br)cc(Br)cc1/C=N/NC(N)=S | 19.3% (active) |
| O=C(COC(=O)[C@H](Cc1ccccc1)NC(=O)c1cccs1)Nc1cc(F)ccc1F | 13.2% (active) |
| Cc1ccc(NC(=O)COC(=O)CNC(=O)c2ccc(Cl)cc2Cl)cc1S(=O)(=O)N1CCOCC1 | 7.9% |
| CCOC(=O)c1cc(C)nc(S(C)(=O)=O)c1C#N | 9.09% |
| COc1ccc(-n2nc(C(=O)Nc3cc(OC)c(OC)c(OC)c3)c3ccccc3c2=O)c(OC)c1 | 6.04% |
| Cc1ccccc1-c1n[nH]c(=S)n1/N=C/c1ccc(-c2ccccc2Br)o1 | 0.55% |
| COc1ccc(C(C[N+](=O)[O-])n2nc(C)cc2C)cc1 (centres undefined) | 16.1% (active) |
| COCCCNC(=O)/C(C#N)=C/c1c(N2CCCCCC2)nc2ccccn2c1=O | 9.32% |
| O=C(NC1=CC(=O)c2ccccc2C1=O)c1ccccc1 | -5.71% |
| O=C(Nc1ccc(F)c([N+](=O)[O-])c1)C1CC(=O)N(Cc2ccccc2)C1 (centres undefined) | 8.59% |
| O=C(NCCc1c[nH]c2ccccc12)c1cccc(Br)c1 | 2.29% |
| CC1(C)C(c2cccs2)=[N+]([O-])C2(CCCCC2=O)N1O (centres undefined) | -3.22% |
| COc1ccc2oc(N)c(C=O)c(=O)c2c1 | -1.23% |
